In all, about 340,000 compounds went through this assay and about 2,000 (0.59%) were called active. For the sample, actives were picked, then their nearest neighbours and some compounds at random. Values without a mark were called inactive. No stated cut-off is given here; in the data, active means activation mostly above about 9.5% (no sharp cut-off); inactive means mostly below about 7.6%.

In the test the target is 5-hydroxytryptamine receptor 5A (Homo sapiens) (UniProt P47898). The test is described as follows: HTR5A agonists in luminescence cell assay, primary screen, counter-screen for OPRM1-OPRD1 heterodimer agonist project, full-deck HTS (AID 504692).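 Further: 0% = cells with vehicle only and 100% = reference agonist.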 To be noted: cell-based, at 9.3 µM, hits give high values.
5-hydroxytryptamine receptor 5A (Homo sapiens), sequence (P47898 whole entry, looked up): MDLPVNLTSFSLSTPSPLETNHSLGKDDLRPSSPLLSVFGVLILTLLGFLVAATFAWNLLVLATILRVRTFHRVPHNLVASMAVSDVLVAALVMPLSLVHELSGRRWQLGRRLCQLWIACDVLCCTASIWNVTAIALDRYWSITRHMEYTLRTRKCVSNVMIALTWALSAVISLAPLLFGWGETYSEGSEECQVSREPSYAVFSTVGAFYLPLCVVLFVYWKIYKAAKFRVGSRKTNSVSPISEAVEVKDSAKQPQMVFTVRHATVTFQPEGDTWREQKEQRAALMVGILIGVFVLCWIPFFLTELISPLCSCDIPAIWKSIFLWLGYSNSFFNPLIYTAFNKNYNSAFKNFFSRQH
Consider `O=C(NNS(=O)(=O)c1ccc([N+](=O)[O-])cc1)C1CCCCC1`, for which the activation was -4.2%.
With `C/C(=N\NS(=O)(=O)c1cccc([N+](=O)[O-])c1)c1cc2ccccc2o1`, the activation is 11.2% (active).
In the case of `CN(CCOc1ccc(Br)cc1)CC(=O)Nc1cccc(S(=O)(=O)NC2=NCCC2)c1`, the activation was 12.7% (active).
Turning to `O=C1CCCN2N=C(SCC(=O)Nc3ccc(Br)cc3)SC2=N1`, the activation is -3.71%.
Regarding `O=C(CNS(=O)(=O)c1cccc(C(F)(F)F)c1)Nc1ccccc1F`, the activation was -1.06%.
As for `Cn1nc(C(C)(C)C)c([N+](=O)[O-])c1C(N)=O`, the activation was -3.65%.
`Cc1ccccc1OCC(=O)Nc1nnc(S(=O)(=O)N2CCCC2)s1`: the activation was 4.03%.
On to `CCc1ccc(C2N3CC4([N+](=O)[O-])CN2CC([N+](=O)[O-])(C3)C4(C)C)cc1` (centres undefined), for which the activation is 2.6%.
Consider `CC1CC(C)CN(CC(=O)N2c3ccccc3CCc3ccccc32)C1` (centres undefined), for which the activation is -4.89%.
The figure for `O=C(OC12CC3CC(CC(C3)C1)C2)c1ccc(NCc2cc(O)ccc2O)cc1` is 21.4% (active); for `OC(CN=c1sc2ccccc2n1CC(O)COc1ccccc1)COc1ccccc1` (centres undefined) it is 7.91%; for `CN(CCc1ccccc1)c1ccc([N+](=O)[O-])cn1` it is 2.92%.
Take `COc1cccc(NC(=O)CN(C)CC(=O)Nc2ccc3c(c2)CCC3)c1`: the activation is 7.9%.
Take `O=C(COc1ccccc1)N1CCN=C1SCc1cccc(F)c1`: the activation was 8.07%.
To `O=C(COc1ccc(Cl)cc1[N+](=O)[O-])N1CCCCC1` belongs -1.55%.
For `CCOc1ccc2[nH]c(C(=O)N/N=C/c3cccc(OC)c3OC)cc2c1`, the activation was 4.96%.
In the case of `O=C(Nc1cccc(S(=O)(=O)N2CCCCC2)c1)c1cncc(Br)c1`, the activation is 0.4%.
`Cc1ccc(-c2noc(CCC(=O)Nc3ccccc3N3CCN(C)CC3)n2)cc1`: the activation is -1.14%.
As to `CCOc1cc2c(Cl)ncnc2c(OCC)c1OCC`, the activation is 2%.
To `Cc1c(-c2ccccc2)n[nH]c1C(=O)N=Nc1c(O)[nH]c2ccccc12` belongs 12.7% (active); to `CCn1c(SCC(=O)N/N=C/c2ccccc2OCC(=O)O)nnc1-c1ccc(C(C)(C)C)cc1`, -0.31%.
The figure for `CCCN1C(=O)C(NS(=O)(=O)c2ccc(N)cc2)(C(F)(F)F)C(C(=O)OC)=C1C` (centres undefined) is -4.18%; for `CC(C)(C)OC(=O)CNC(=O)c1[nH]cnc1C(=O)N[C@@H](Cc1ccccc1)C(=O)OCc1ccccc1` it is 9.43%.
The figure for `CCCN(CCc1ccccc1)C1CCc2c(O)cccc2C1` (centres undefined) is 24.5% (active); for `O=C(OCC(=O)N1CCCCCC1)c1cnc(Cl)c(Cl)c1` it is -5.36%; for `COc1cc(OC)cc(C(=O)Nc2ccc(-c3nc4ccccc4o3)c(O)c2)c1` it is 13.9% (active).
`CCNC(=S)N1CCC(c2nc3cc(C)c(C)cc3[nH]2)CC1`: the activation is 0.03%.
As for `CC1(C)Cc2cccc(OCC(=O)NCc3ccccc3)c2O1`, the activation was 0.71%.
As to `O=c1cc(CO)oc(C(Nc2cccc([N+](=O)[O-])c2)c2ccccn2)c1O` (centres undefined), the activation was 0.87%.
Take `Cc1cccc(N2CCN(C(C)C(=O)N3CCc4ccccc43)CC2)c1C` (centres undefined): the activation is 7.68%.
Turning to `Cc1ccc(C2CCN(C(=S)Nc3cccc(Cl)c3)C2)cc1` (centres undefined), the activation is 1.97%.
Take `c1ccc(-n2nc3ccccc3n2)cc1`: the activation is 15.4% (active).
For `COC(=O)c1sccc1NC(=O)CSc1ccccc1NS(=O)(=O)c1cc(Cl)ccc1Cl`, the activation was 8.27%.
For the compound `NC(N)=NCCCc1cn(CC(=O)N2CCNCC2)nn1`, the activation was 12.4% (active).
To `O=S(=O)(NCc1cccnc1)c1ccc(Cl)nc1` belongs -5.88%.
As for `Nc1ccc2nn(-c3ccc(Cl)cc3)nc2c1`, the activation is 3.34%.
The figure for `CCCCNC(=O)CSc1nc2n[nH]c(C)c2c(=N)n1-c1cccc(Cl)c1C` is -2.98%; for `Cc1ccc(NS(=O)(=O)c2cccs2)cc1S(=O)(=O)N1CCCCCC1` it is 0.15%.
Regarding `CCn1c(SCC(=O)N/N=C/c2ccncc2)nc2ccccc21`, the activation is 0.02%.
Consider `CCc1ccc(OCC(=O)OC(C)C(=O)NC2CC2)cc1` (centres undefined), for which the activation was 1.16%.
To `O=C(C(Cl)Cl)N1CCN(c2ccccn2)CC1` belongs -2.12%.
Consider `O=C(COc1ccc(S(=O)(=O)Nc2cccc(C(F)(F)F)c2)cc1)N1CCOCC1`, for which the activation is 1.4%.
To `CN(c1ccccc1)S(=O)(=O)c1cc(C(=O)N2CCN(c3ncccn3)CC2)ccc1Cl` belongs 15.4% (active).
As to `CCOC(=O)c1ccccc1NS(=O)(=O)c1c(C)nc2sccn2c1=O`, the activation is -1.95%.
Consider `O=C(CSc1nncs1)NC1CCCc2ccccc21` (centres undefined), for which the activation is -2.59%.
As for `O=C(CNCc1ccco1)Nc1cc(S(=O)(=O)N2CCOCC2)ccc1N1CCCC1`, the activation is 16.7% (active).
For the compound `Cc1cccc(OC(=O)c2sc3ncn(C)c(=O)c3c2C)c1`, the activation was -4.42%.
To `O=C(N/N=C\c1ccc(Br)cc1)c1ccc(Cn2cccn2)o1` belongs 0.84%.
The figure for `N#CCCN(C(=O)COC(=O)c1ccc2c(c1)OCCO2)c1ccccc1` is 5.45%.
For the compound `CC(=O)c1c(C)[nH]c(C(=O)OCC(=O)NCCC(C)C)c1C`, the activation is -1.47%.
Consider `CCn1c(SCC(=O)Nc2ccc3c(c2)OCCO3)nnc1-c1ccncc1`, for which the activation was 3.29%.
`CCc1ccc(NC(=O)CN2C(=O)COc3ccc(S(=O)(=O)N4CCCC4)cc32)cc1`: the activation is 0.59%.
In the case of `CN(c1ccccc1)S(=O)(=O)c1ccc(C(=O)N2CCN(c3ccccc3Cl)CC2)cc1`, the activation was 0.22%.
As to `CNC(=S)NNC(=O)c1sccc1OCc1ccccc1`, the activation was 6.65%.
Turning to `CCOC(=O)C1C(c2ccc(O)cc2)NC(=O)NC1(O)C(F)(F)F` (centres undefined), the activation is 3.08%.
In the case of `CC(=O)N1CCN(c2ccccc2NC(=S)NC(=O)c2cc3ccccc3o2)CC1`, the activation was 16.4% (active).
On to `COc1ccc(C(=O)O/N=C(\N)Cc2ccc(Cl)cc2Cl)cc1OC`, for which the activation is 27.1% (active).
To `CCN(CC)C(=O)c1nc[nH]c1C(=O)N(C)Cc1ccccc1` belongs -1.14%; to `Cc1ccc2nc(-c3ccncc3)cc(C(=O)Nc3ccc(OC(F)F)cc3)c2c1`, 1.14%.
